Source: PubChem BioAssay (The Scripps Research Institute Molecular Screening Center)
Most compounds without a hit are left out; they make up all but 3.5% or so of the library.
MITF inh = blocks human microphthalmia-associated transcription factor; 650,000 tested, 0.91% active; AlphaScreen MITF homodimerization, bead proximity signal; inhibition, % at 2.6 µM; in the data active means inhibition above about 50%
FBW7 activator = human FBW7 E3 ligase activation, primary screen. 650,000 tested, 0.13% active. AID 1259310. normalized activity (activation), % at 26.1 µM. Q969H0. AlphaScreen FBW7–phospho-cyclin E peptide binding, activator screen; in the data active means normalized activity above about 1.9%;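 further: purified mutant Fbw7 with reduced substrate affinity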
GPR151 activ = human GPR151 activation. PathHunter beta-arrestin GPR151 cells, luminescence. 650,000 tested, 1% active. AID 1508602. activation, % at 11.2 µM; in the data active means activation above about 4.9%
Target sequence (Q8TDV0 whole entry, looked up): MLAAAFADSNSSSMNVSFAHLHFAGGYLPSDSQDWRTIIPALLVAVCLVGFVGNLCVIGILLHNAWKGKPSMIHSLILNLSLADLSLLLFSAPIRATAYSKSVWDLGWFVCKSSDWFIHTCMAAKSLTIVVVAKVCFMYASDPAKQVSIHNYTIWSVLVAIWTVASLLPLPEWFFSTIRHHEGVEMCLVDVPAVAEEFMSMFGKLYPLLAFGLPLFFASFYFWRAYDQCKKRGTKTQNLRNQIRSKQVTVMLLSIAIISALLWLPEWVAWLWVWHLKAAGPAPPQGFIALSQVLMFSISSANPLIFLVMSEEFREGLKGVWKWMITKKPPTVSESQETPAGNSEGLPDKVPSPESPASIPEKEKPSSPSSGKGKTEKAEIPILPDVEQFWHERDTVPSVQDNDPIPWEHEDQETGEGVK
TEAD-YAP block = TEAD-YAP interaction inhibition | HEK-TIYL cells, TEAD-Gal4/YAP UAS-luciferase luminescence | inhibition, % at 9.12 µM | 640,000 tested, 1.4% active | AID 1259422; in the data active means inhibition above about 32%
Large screens that a line does not name were inactive; ! = a repeat was not active.

Cc1cc(C)n2cc(COc3ccc(I)cc3)nc2n1	none
Fc1cnc(Nc2ccc(CN3CCCCC3)cc2)nc1-c1cc(N2CCOCC2)cc(C(F)(F)F)c1	TEAD-YAP block 42
O=C(NCC1CCOCC1)c1cc(COc2ccc3ncccc3c2)on1	TEAD-YAP block 33
COc1ccccc1CNc1ncnc2sc(C)cc12	TEAD-YAP block 32
CCCNc1nc(Nc2ccccn2)nc2nc[nH]c12	none
COc1ccc(C2C=C(c3ccco3)Nc3ncnn32)cc1 (stereo not given)	none
CC(C)(C)c1ccc(OCc2nc3ccc(Cl)cc3c(=O)o2)cc1	none
Cc1cccc(N(C)c2ccnc3c(-c4ccc(N)cc4)cnn23)c1	TEAD-YAP block 56
COc1ccc(NC(=O)N2CC=C(c3c[nH]c4ccccc34)CC2)cc1	TEAD-YAP block 51
CCc1ccccc1NC(=O)CN1C(=O)C2(OCCCO2)c2ccccc21	none
CC(C)N(C)Cc1nnnn1CC(=O)N1CCCCC1c1cccnc1 (stereo not given)	none
NC(=O)c1ccsc1NC(=O)CSc1nnc(-c2ccco2)n1-c1ccccc1	TEAD-YAP block 43
CCOc1ccc(CSC2=NCCN2)cc1[N+](=O)[O-]	none
COCCCN1C(=O)c2[nH]nc(-c3ccccc3O)c2C1c1cccc(Br)c1 (stereo not given)	TEAD-YAP block 35
Cn1c(Nc2nc(NCCN3CCOCC3)c3[nH]cnc3n2)nc2ccccc21	none
CCN(CC)C(=O)C1CCCN(c2nc(NCCN3CCOCC3)c3ncn(C4CCCCC4)c3n2)C1 (stereo not given)	TEAD-YAP block 38
CCN1/C(=C/c2ccc3cc(C)ccc3[n+]2C)C=Cc2cc(C)ccc21	TEAD-YAP block 83
CC1(C)N=C(c2ccc(F)cc2)C(=O)N1CC(=O)Nc1ccc(F)c(Cl)c1	none
CC(C)(C)c1ccc(C(=O)Nc2cccc(F)c2)cc1	TEAD-YAP block 42
CC(C)(C)c1ccc(C(=O)O/N=C(\N)c2ccncc2)cc1	none
COCCN1C(=S)NC2c3ccccc3OC13CCCC23 (stereo not given)	TEAD-YAP block 36
CN1CCN(C(=O)c2ccc(-c3nc(N)c4ncn(-c5ccccc5)c4n3)cc2)CC1	none
CC(C)C(=O)NCCc1nnc2n1CCN(Cc1cc3ccccc3o1)CC2	none
Cc1cc(C(=O)N/N=C\c2ccccc2O)n[nH]1	none
COc1ccc(C(=O)Oc2ccccc2/C=N/N=C2\NC(=O)C(CC(=O)O)S2)cc1 (stereo not given)	none
Cc1cc(-c2ccccc2)nc2cc(C(=O)Nc3ccc(Cl)cc3Cl)nn12	none
CSc1nc2c(c(=O)[nH]c(=O)n2C)n1CCSc1nc2ccccc2s1	TEAD-YAP block 37
COc1ccc(N2C(N)=C(C#N)C(c3ccccc3)C3=C2CCCC3=O)cc1 (stereo not given)	TEAD-YAP block 44.1
CC(C)[C@H](O)C(=O)N1CCN(c2ccc3[nH]ncc3c2)CC1	none
O=C1CSc2ccc(C(=O)N3CCN(c4cccc(C(F)(F)F)c4)CC3)cc2N1	TEAD-YAP block 52
Cc1n[nH]c(C)c1NC(=O)c1ccc(-c2ccccc2)cc1	none
Cc1cc(C)nc(N(C#N)CC(=O)c2ccc(Br)cc2)n1	none
O=C1c2cccc3c(Nc4ccccc4Cl)ccc(c23)C(=O)N1c1ccc(Br)cc1	none
COc1ccc(F)cc1S(=O)(=O)NCCOc1cc(C)cc(C)c1	none
O=C(CCc1ccccc1)c1ccc2c(c1)OCCCO2	none
O=C(OC(c1ccccc1)c1ccccc1)c1ccncc1	none
NC(=O)c1oc2ccccc2c1NC(=O)c1cccc(N2C(=O)CCC2=O)c1	none
CCOC(=O)C1=C(C)N=c2s/c(=C\c3c(F)cccc3Cl)c(=O)n2C1c1ccc(C)cc1 (stereo not given)	none
CCOc1ccc(S(=O)(=O)Nc2ccc3oc(C)c(C(=O)OC(C)C)c3c2)cc1	none
Nc1oncc1-c1ccc(NC(=O)C2COc3ccc(F)cc3C2)cc1 (stereo not given)	TEAD-YAP block 49.6
CC(=O)N1CCc2cc(Br)cc(S(=O)(=O)Nc3ccc(F)cc3)c21	none
O=C(O)c1cccc(COc2ccccc2Br)c1	TEAD-YAP block 65
